Consider twelve compounds from the supplement of paper PMC13380429.

The test system of this assay is Vero E6 infected with SARS-CoV-2. The assay can be described thus: morphology score (similarity to uninfected cells); higher = more like uninfected cells. Conditions: 24 h.
Regarding `OCCN1CCN(CCCN2c3ccccc3Sc3ccc(C(F)(F)F)cc32)CC1` [fluphenazine] (0.833333 µM), the morphology score was -0.174.
`CCCCOc1cc(C(=O)NCCN(CC)CC)c2ccccc2n1` [cinchocaine] (10 µM): the morphology score is 0.435.
Turning to `COC(=O)C(Cc1ccc(OCCn2c(=O)sc3cc(C(=O)c4ccccc4)ccc32)cc1)C(=O)OC` (10 µM), the morphology score is 0.318.
Regarding `CC(C)[N+](C)(CCC(C(N)=O)(c1ccccc1)c1ccccc1)C(C)C` [isopropamide-iodide] (10 µM), the morphology score stood at 0.192.
As to `CCCC[C@H](NC(=O)[C@@H]1[C@@H]2[C@H](CN1C(=O)[C@@H](NC(=O)NC1(CS(=O)(=O)C(C)(C)C)CCCCC1)C(C)(C)C)C2(C)C)C(=O)C(=O)NC1CC1` [narlaprevir] (10 µM), the morphology score came to 0.157.
In turn, `CCc1oc2ccccc2c1C(=O)c1cc(Br)c(O)c(Br)c1` [benzbromarone] (10 µM) showed a morphology score of 0.145.
For the compound `O=C(O)CSCC(=O)NC1CCSC1=O` (configuration not stated) [erdosteine] (10 µM), the morphology score is -0.0411.
`CCOc1ccc(NC(=S)N2CCC(C(O)(c3ccccc3)c3ccccc3)CC2)cc1` (10 µM): the morphology score stood at 0.267.
Under `C/C=C1\[C@H]2C=C(C)C[C@]1(N)c1ccc(=O)[nH]c1C2` [(-)-Huperzine A] (10 µM) stands -0.118; under `CCCCC1=NC2(CCCC2)C(=O)N1Cc1ccc(-c2ccccc2-c2nnn[nH]2)cc1` [irbesartan] (10 µM), 0.0469; under `CNC(=O)c1ccc2c(c1)S(=O)(=O)c1ccccc1C2=O` (10 µM), -0.0141.
Then `CN1CCC(=C2c3ccccc3C=Cc3ccccc32)CC1` [cyproheptadine] (0.833333 µM), with 0.0226.
